Consider 12 compounds from PubChem BioAssay (EPA / NIEHS).

One may read the AC50 as the midpoint of the concentration-response curve, whichever way the signal moves.

Experiment [1] concerns the target human CYP4F12, CYP4F12 (gene 66002) (UniProt Q9HCS2). Kind of experiment: NVS_ADME_hCYP4F12: NovaScreen (NVS) CYP450-related Enzyme Activity (ADME) Assay for human CYP4F12 (AID 2283111). The gist of the method: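 Recombinant enzyme with a fluorescent substrate, signal read at 0.5 h post-dose; activity loss analysed relative to acetonitrile. Compounds first run in duplicate at 10 uM, with follow-up concentration-response testing of actives.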

Experiment [2] has as its target Androgen receptor (Homo sapiens) (UniProt P10275). Kind of experiment: ATG_AR_TRANS: Attagene TRANS-FACTORIAL HepG2 Assay for human Androgen Receptor (AR) (AID 2282973). The conditions noted are these: HepG2 Attagene TRANS-FACTORIAL AR reporter transcription. Put shortly: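 Steps: transfect HepG2 with multiple GAL4-UAS reporter transcription units (TRANS format, exogenous NR-Gal4 protein); dose 24 h; isolate RNA, reverse-transcribe, PCR-amplify, FAM-label, HpaI-digest; resolve by capillary electrophoresis. Positive direction vs DMSO.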

Experiment [3] is described as follows: Tanguay_ZF_120hpf_MUSC: Oregon State University Tanguay Lab 120 Hour Post-fertilization zebrafish Assay for Muscle Malformation (AID 2284401; active = hit-call score of the fitted dose curve at least 0.9, where 1 is the maximum; inactive = score below 0.9). The gist of the method: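 Scored as a binary brightfield endpoint at 120 hpf, fitted versus DMSO. Single dechorionated wild-type (Tropical 5D) zebrafish embryos per well, statically exposed at 28C from 6 hpf onward with final DMSO 0.64%.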

In experiment [4] the target is Cytochrome P450 2C18 (Homo sapiens) (UniProt P33260). As to the kind of experiment: NVS_ADME_hCYP2C18: NovaScreen (NVS) CYP450-related Enzyme Activity (ADME) Assay for human CYP2C18 (AID 2283103; active = hit-call score of the fitted dose curve at least 0.9, where 1 is the maximum; inactive = score below 0.9). The gist of the method:
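Enzyme activity measured by fluorescence 0.5 h after compound addition, using recombinant CYP2C18 and a specific substrate. Actives from duplicate 10 uM screening were retested in concentration series (top 20 uM); acetonitrile served as negative baseline.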

A further experiment deals with rat CYP2B1, gene 24300. As to the kind of experiment: NVS_ADME_rCYP2B1: NovaScreen (NVS) CYP450-related Enzyme Activity (ADME) Assay for rat CYP2B1 (AID 2283117). The gist of the method:
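Cell-free fluorescence enzyme assay, recombinant rat CYP2B1, 0.75 h after dosing. Single-concentration duplicates at 10 uM preceded concentration series (max 20 uM) for actives; acetonitrile as negative-control baseline.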

For experiment [5], the target named is rat CYP2C12, Cyp2c12 (gene 25011) (UniProt P11510). Kind of experiment: NVS_ADME_rCYP2C12: NovaScreen (NVS) CYP450-related Enzyme Activity (ADME) Assay for rat CYP2C12 (AID 2283119). Put shortly:
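Fluorescent-substrate turnover by recombinant rat CYP2C12, measured at 0.5 h, normalized to acetonitrile vehicle. Chemicals screened first at a single 10 uM concentration in duplicate, with concentration series for actives.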

For experiment [6], the target named is human Acetylcholinesterase (AChE), ACHE (gene 43) (UniProt P22303). As to the kind of experiment: NVS_ENZ_hAChE: NovaScreen (NVS) Enzymatic Assay for human Acetylcholinesterase (AChE) (AID 2283129). Put shortly: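 Actives from a duplicate single-point screen (25 uM) were followed up in concentration series. Enzyme activity read by absorbance (colorimetric) 0.33 hour after dosing, cell-free, normalized to DMSO, with loss of signal scored.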
Sequence of human Acetylcholinesterase (AChE), ACHE (gene 43) (P22303 whole entry, looked up): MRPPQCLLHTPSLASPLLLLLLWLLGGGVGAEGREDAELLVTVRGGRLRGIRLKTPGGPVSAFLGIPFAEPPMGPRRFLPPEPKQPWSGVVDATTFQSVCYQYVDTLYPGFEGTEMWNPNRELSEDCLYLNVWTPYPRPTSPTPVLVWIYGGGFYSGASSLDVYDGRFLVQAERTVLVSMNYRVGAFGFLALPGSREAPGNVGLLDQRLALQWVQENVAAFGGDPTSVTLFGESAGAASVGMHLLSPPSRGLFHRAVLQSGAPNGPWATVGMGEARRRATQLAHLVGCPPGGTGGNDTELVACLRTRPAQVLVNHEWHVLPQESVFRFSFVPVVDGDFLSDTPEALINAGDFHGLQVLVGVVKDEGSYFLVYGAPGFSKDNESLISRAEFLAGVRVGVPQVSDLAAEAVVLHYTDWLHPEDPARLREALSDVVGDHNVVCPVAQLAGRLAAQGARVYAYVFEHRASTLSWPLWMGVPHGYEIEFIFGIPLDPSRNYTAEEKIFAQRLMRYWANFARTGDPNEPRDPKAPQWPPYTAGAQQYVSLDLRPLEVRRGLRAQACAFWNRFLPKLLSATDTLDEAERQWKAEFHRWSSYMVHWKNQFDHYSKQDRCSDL

The next experiment deals with Caspase-1 (Homo sapiens) (UniProt P29466). As to the kind of experiment: NVS_ENZ_hCASP1: NovaScreen (NVS) Enzymatic Assay for human Caspase 1 (CASP1) (AID 2283132). Put shortly: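 Compounds were first tested in duplicate at 25 uM, with follow-up concentration series up to 50 uM. The bacterially expressed enzyme was read by fluorescence at 1 h post-dosing. Signal loss versus DMSO baseline indicates reduced enzyme activity.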
Sequence of Caspase-1 (Homo sapiens) (P29466 whole entry, looked up): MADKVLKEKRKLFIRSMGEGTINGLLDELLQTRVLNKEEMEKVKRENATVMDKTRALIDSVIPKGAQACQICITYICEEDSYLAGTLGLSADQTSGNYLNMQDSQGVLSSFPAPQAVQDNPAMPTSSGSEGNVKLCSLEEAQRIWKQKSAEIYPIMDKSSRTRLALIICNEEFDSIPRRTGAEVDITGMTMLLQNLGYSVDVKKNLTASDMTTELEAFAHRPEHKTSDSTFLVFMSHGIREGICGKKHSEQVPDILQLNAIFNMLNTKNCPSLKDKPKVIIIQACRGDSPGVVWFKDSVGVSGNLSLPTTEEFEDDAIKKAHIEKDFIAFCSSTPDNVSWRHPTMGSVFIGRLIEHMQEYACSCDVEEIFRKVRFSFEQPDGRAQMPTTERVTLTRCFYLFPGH

In experiment [7] the target is human Caspase 2 (CASP2), CASP2 (gene 835) (UniProt P42575). As to the kind of experiment: NVS_ENZ_hCASP2: NovaScreen (NVS) Enzymatic Assay for human Caspase 2 (CASP2) (AID 2283135). Put shortly:
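Single-point duplicate testing at 25 uM preceded concentration series topping at 50 uM. Activity of the recombinant E. coli-derived protease was followed by fluorescent substrate cleavage 1 h post-dosing, relative to DMSO.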

The target in experiment [8] is human Aurora Kinase A - serine/threonine-protein Kinase 6 (AurA), AURKA (gene 6790) (UniProt O14965). As to the kind of experiment: NVS_ENZ_hAurA: NovaScreen (NVS) Enzymatic Assay for human Aurora Kinase A - serine/threonine-protein Kinase 6 (AurA) (AID 2283142). Put shortly: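 Recombinant human AurA activity read by fluorescence after mobility-shift separation of product from substrate; 1 hour incubation. Chemicals first run in duplicate at 25 uM, then concentration series to 50 uM if over threshold; fitted relative to DMSO.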

The target of experiment [9] is human Fibroblast Growth Factor Receptor 1 (FGFR1), FGFR1 (gene 2260) (UniProt P11362). As to the kind of experiment: NVS_ENZ_hFGFR1: NovaScreen (NVS) Enzymatic Assay for human Fibroblast Growth Factor Receptor 1 (FGFR1) (AID 2283159).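 Also: hits lower the signal so potencies describe inhibitors of the kinase.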 The gist of the method: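 Cell-free recombinant kinase with fluorescent substrate, product separated by electrophoretic mobility shift; read 1 hour after dosing, loss of signal relative to DMSO. Initial screen in duplicate at 25 uM, actives followed in concentration series.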

Experiment [10] has as its target human Phosphatase and Tensin Homolog (PTEN), PTEN (gene 5728) (UniProt P60484). As to the kind of experiment: NVS_ENZ_hPTEN: NovaScreen (NVS) Enzymatic Assay for human Phosphatase and Tensin Homolog (PTEN) (AID 2283203). Put shortly: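 Loss of fluorescent product signal after mobility-shift separation reports PTEN activity, recombinant human enzyme, 1 h after compound addition. Single 25 uM duplicate screen, then concentration-response on actives; DMSO baseline.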

For experiment [11], the target named is human Protein Tyrosine Phosphatase Non-receptor Type 2 (PTPN2), PTPN2 (gene 5771) (UniProt P17706). Kind of experiment: NVS_ENZ_hPTPN2: NovaScreen (NVS) Enzymatic Assay for human Protein Tyrosine Phosphatase Non-receptor Type 2 (PTPN2) (AID 2283207). The gist of the method: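 Activity measured as fluorescence after mobility-shift separation of substrate and product, 1 h after compound. Duplicate single-point 25 uM primary testing, concentration series for actives; inhibition scored as signal loss relative to DMSO baseline.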

Experiment [12] concerns the target human Tyrosine Protein Kinase Receptor Tie-2 (Tie2), TEK (gene 7010) (UniProt Q02763). As to the kind of experiment: NVS_ENZ_hTie2: NovaScreen (NVS) Enzymatic Assay for human Tyrosine Protein Kinase Receptor Tie-2 (Tie2) (AID 2283225). The gist of the method:
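Substrate and product were separated by mobility shift and detected by fluorescence after a 1-hour reaction with recombinant Tie2. Chemicals passing a 25 uM single-point screen were titrated to a maximum of 50 uM. Results were normalized to DMSO baseline.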

Experiment [13] addresses rat Adenylate Cyclase, Forskolin Stimulated, Adcy5 (gene 64532) (UniProt Q04400). Kind of experiment: NVS_ENZ_rACFSKBinding: NovaScreen (NVS) Enzymatic Assay for rat Adenylate Cyclase, Forskolin Stimulated (AID 2283232). The gist of the method: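 Chemicals were first tested at 25 uM in duplicate, then hits run as concentration series with top concentration 50 uM. Enzyme source was rat forebrain membranes; radiometric filter read-out after 1 h, referenced to DMSO.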

Experiment [14] addresses rat Acetylcholinesterase (AChE), Ache (gene 83817) (UniProt P37136). Kind of experiment: NVS_ENZ_rAChE: NovaScreen (NVS) Enzymatic Assay for rat Acetylcholinesterase (AChE) (AID 2283233). Put shortly: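 Compounds first screened at 25 uM in duplicate, then those passing threshold tested in concentration series up to 50 uM, against AChE from rat brain membranes. Enzyme activity read by absorbance at 0.33 h; inhibition scored versus DMSO.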

Experiment [15] addresses rat Corticotropin Releasing Factor Receptor (CRF), Crhr1 (gene 58959) (UniProt P35353). As to the kind of experiment: NVS_GPCR_rCRF: NovaScreen (NVS) G Protein-Coupled Receptor Assay for rat Corticotropin Releasing Factor Receptor (CRF) (AID 2283300). The gist of the method: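 Single-concentration (25 uM, duplicate) radioligand binding on rat cortical membrane preparations, counted by scintillation after 2 h. Activity scored as signal loss relative to DMSO negative control.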

Experiment [16] addresses human Neonicotinoid receptor (NNR), CHRNA2 (gene 1135) (UniProt Q15822). Kind of experiment: NVS_LGIC_hNNR_NBungSens: NovaScreen (NVS) Ligand-Gated Ion Channel Assay for human Neonicotinoid receptor (NNR) (AID 2283313). The gist of the method: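 Compounds first screened in duplicate at 25 uM, then actives re-tested in single-replicate dose series up to 50 uM. Binding measured as displacement of specific radioligand from neuroblastoma membrane receptors after 2 h, scintillation read on filters.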

Experiment [17] concerns the target rat CYP1A2, Cyp1a2 (gene 24297) (UniProt P04799). Kind of experiment: NVS_ADME_rCYP1A2: NovaScreen (NVS) CYP450-related Enzyme Activity (ADME) Assay for rat CYP1A2 (AID 2283115). The gist of the method: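 Primary testing ran in duplicate at 10 uM, with actives re-tested across concentration series. Fluorescence intensity from substrate turnover by recombinant protein, measured 1 hour post-dosing, with signal loss scored against acetonitrile vehicle.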

Experiment [18] concerns the target rat Oxytocin Receptor (OXT), Oxtr (gene 25342) (UniProt P70536). As to the kind of experiment: NVS_GPCR_rOXT: NovaScreen (NVS) G Protein-Coupled Receptor Assay for rat Oxytocin Receptor (OXT) (AID 2283330). Put shortly: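 Binding to rat uterine membrane receptor was followed by scintillation counting of filter-trapped radioligand after 1 h. A 25 uM duplicate single-point screen preceded concentration series with a top of 50 uM. Signal loss was analysed relative to DMSO.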

Experiment [19] has as its target Norway rat Vesicular Monoamine Transporter (VMAT2), neurotransmitter transporter, Slc18a2 (gene 25549) (UniProt Q01827). As to the kind of experiment: NVS_TR_rVMAT2: NovaScreen (NVS) Transporter Assay for Norway rat Vesicular Monoamine Transporter (VMAT2), neurotransmitter transporter (AID 2283376).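 Also: actives lower the bound radioligand signal below the DMSO level.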 Put shortly:
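Binding endpoint from rat forebrain tissue, cell-free; 1 h incubation; filtered radioligand counted; 25 uM duplicate primary then dose series; DMSO negative control.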

Experiment [20] has as its system rat Monoamine Oxidase, MAO-A, Central (MAOAC), gene 29253. As to the kind of experiment: NVS_ENZ_rMAOAC: NovaScreen (NVS) Enzymatic Assay for rat Monoamine Oxidase, MAO-A, Central (MAOAC) (AID 2283243).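 Also: potency refers to inhibition seen as signal drop below DMSO baseline.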 The gist of the method:
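Single-concentration duplicate testing at 25 uM, then concentration-response for actives, in a lysate-based radiodetection MAO-A activity assay from rat brain. Enzyme activity measured 1.5 hours post-dosing; DMSO served as negative control and baseline.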

Records with an inconclusive call do not appear. Activity calls are given as the source filed them. The calls were made as follows, unless noted: active = hit-call score of the fitted dose curve at least 0.9, where 1 is the maximum; inconclusive = response in the unintended direction; inactive = score below 0.9.

Sequence of Androgen receptor (Homo sapiens) (P10275 whole entry, looked up, the tested form may be a part): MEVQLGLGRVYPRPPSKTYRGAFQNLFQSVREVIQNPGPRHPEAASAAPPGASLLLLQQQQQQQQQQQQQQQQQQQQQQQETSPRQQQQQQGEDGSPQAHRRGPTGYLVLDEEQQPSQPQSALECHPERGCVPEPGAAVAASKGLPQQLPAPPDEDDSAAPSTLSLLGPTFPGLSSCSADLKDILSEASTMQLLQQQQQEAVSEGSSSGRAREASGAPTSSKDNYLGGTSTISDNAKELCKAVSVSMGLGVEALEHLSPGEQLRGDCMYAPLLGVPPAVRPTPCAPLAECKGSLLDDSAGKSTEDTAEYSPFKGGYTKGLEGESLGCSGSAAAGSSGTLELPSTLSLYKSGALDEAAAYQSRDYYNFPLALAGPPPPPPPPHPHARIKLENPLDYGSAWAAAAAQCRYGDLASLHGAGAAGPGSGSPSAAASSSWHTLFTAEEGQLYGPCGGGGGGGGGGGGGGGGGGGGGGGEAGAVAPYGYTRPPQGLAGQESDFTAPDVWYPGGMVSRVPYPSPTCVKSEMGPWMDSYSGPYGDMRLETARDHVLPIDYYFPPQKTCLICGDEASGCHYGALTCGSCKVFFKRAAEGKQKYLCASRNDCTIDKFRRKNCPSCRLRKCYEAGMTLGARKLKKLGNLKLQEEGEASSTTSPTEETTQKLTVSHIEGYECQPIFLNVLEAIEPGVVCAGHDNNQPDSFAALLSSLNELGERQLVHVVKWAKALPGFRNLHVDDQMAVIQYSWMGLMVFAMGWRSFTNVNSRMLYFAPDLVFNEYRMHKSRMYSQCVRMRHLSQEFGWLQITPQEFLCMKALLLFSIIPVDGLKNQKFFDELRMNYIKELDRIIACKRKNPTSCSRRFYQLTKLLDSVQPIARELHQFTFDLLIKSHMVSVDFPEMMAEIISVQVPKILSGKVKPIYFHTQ
Sequence of human CYP4F12, CYP4F12 (gene 66002) (Q9HCS2 whole entry, looked up): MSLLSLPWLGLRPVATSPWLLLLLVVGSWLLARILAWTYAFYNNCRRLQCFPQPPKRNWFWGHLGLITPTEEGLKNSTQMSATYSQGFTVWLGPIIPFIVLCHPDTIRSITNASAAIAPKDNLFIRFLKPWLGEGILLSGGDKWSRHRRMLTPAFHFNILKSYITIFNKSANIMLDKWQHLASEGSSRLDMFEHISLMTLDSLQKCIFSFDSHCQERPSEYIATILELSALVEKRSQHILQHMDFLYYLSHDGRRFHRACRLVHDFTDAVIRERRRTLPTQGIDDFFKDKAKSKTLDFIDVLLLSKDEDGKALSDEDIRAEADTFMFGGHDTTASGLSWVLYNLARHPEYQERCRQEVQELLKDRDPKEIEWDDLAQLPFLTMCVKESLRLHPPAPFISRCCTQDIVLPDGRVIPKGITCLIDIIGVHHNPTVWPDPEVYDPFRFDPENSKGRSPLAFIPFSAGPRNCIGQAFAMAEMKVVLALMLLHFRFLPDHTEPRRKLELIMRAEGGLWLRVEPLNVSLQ
Sequence of Norway rat Vesicular Monoamine Transporter (VMAT2), neurotransmitter transporter, Slc18a2 (gene 25549) (Q01827 whole entry, looked up): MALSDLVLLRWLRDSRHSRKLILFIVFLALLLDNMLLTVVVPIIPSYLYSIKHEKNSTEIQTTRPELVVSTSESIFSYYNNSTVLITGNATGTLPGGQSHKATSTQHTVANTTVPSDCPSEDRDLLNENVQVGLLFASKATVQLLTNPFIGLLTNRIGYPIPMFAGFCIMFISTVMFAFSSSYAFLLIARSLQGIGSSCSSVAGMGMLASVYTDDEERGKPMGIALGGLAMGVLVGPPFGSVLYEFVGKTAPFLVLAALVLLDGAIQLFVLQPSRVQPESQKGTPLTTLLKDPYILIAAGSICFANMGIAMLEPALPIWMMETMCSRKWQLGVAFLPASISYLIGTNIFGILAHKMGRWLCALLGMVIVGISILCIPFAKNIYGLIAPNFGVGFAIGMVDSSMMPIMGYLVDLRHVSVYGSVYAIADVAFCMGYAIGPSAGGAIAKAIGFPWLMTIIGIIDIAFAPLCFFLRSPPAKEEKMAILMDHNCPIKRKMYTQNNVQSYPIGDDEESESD
Sequence of Cytochrome P450 2C18 (Homo sapiens) (P33260 whole entry, looked up): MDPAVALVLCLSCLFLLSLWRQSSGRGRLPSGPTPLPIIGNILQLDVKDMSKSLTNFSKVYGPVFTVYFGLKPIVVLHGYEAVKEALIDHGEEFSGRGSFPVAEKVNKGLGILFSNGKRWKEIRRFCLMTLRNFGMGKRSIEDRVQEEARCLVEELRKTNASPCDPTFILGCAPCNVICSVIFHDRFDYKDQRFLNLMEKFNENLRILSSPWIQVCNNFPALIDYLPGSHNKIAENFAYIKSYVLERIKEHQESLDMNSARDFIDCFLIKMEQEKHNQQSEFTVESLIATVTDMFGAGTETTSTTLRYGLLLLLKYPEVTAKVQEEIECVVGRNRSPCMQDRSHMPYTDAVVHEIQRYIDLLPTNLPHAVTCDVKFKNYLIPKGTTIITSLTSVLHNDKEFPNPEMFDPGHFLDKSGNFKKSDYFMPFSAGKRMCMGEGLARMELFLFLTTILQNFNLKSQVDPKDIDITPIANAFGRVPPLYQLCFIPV
Sequence of rat CYP2C12, Cyp2c12 (gene 25011) (P11510 whole entry, looked up): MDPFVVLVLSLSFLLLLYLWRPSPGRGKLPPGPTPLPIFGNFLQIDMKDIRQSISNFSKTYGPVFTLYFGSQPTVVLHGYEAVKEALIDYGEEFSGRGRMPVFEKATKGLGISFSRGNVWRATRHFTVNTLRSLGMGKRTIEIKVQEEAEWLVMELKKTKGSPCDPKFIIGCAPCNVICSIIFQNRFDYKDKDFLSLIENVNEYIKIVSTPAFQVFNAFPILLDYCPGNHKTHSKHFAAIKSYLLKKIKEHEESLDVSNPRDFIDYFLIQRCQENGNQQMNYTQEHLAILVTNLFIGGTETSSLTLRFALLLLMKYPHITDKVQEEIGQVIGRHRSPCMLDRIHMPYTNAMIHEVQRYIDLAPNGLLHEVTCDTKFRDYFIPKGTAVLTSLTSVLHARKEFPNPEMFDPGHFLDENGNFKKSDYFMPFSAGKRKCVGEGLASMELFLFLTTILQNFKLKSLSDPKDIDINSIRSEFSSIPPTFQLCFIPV
Sequence of rat CYP1A2, Cyp1a2 (gene 24297) (P04799 whole entry, looked up): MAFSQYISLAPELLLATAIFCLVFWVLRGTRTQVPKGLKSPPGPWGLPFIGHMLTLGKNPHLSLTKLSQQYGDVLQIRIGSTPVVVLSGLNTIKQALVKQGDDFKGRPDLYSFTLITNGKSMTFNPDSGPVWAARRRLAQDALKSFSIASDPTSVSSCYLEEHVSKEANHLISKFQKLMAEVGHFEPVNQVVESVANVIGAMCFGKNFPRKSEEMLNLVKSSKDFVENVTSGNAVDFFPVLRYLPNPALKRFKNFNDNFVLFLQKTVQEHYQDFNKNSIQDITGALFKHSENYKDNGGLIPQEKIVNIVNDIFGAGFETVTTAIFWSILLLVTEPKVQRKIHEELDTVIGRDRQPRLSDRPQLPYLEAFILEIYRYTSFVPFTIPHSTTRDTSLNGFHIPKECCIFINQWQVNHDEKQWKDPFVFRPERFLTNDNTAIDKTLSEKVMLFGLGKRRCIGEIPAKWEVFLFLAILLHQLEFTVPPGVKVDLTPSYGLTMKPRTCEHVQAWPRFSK
Sequence of human Neonicotinoid receptor (NNR), CHRNA2 (gene 1135) (Q15822 whole entry, looked up): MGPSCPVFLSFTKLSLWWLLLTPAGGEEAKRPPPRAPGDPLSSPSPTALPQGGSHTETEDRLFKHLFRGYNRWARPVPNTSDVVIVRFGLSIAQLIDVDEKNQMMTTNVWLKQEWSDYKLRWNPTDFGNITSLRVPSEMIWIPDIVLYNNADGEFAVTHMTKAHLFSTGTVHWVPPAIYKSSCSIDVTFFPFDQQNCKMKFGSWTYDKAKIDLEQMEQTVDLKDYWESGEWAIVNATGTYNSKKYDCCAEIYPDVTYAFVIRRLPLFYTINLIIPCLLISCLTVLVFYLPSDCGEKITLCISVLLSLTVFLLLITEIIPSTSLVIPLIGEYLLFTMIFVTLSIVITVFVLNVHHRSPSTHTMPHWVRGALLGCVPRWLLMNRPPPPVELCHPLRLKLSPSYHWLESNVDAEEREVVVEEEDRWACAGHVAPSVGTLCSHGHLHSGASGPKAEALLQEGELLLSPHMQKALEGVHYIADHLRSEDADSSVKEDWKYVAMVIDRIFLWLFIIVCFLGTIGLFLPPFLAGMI

As to `CCc1ccc(O)c(C(C)(C)C)c1`, the result in experiment [1] was inactive.
`O=C(O)C(F)(F)C(F)(F)C(F)F`: the call in experiment [2] and in experiment [3] was inactive.
For the compound `CCOC(=O)CC(=O)C(F)(F)C(F)(F)F`, the result in [2] and in [3] was inactive.
Take `OCC(F)(F)C(F)(F)C(F)(F)CO`: the compound was classed as inactive in experiment [2] and in experiment [3].
In the case of `FC(F)(F)C(F)(F)C(F)(F)N(C(F)(F)C(F)(F)C(F)(F)F)C(F)(F)C(F)(F)C(F)(F)F`, the outcome in experiment [2] and in experiment [3] was inactive.
For `C[C@]12CC[C@@H]3c4ccc(O)cc4CC[C@H]3[C@@H]1CC[C@@H]2O`, the AC50 in experiment [4] was 9.57 µM (active); in the experiment with rat CYP2B1, gene 24300 it was 14.1 µM (active). The call in experiment [1] and in experiment [5] was inactive.
As to `C=C(C)C(=O)OCCC(F)(F)C(F)(F)C(F)(F)C(F)(F)C(F)(C(F)(F)F)C(F)(F)F`, the compound was classed as inactive in experiment [2] and in [3].
In the case of `S=C([S-])NCCNC(=S)[S-].[Mn+2]`, the concentration at half-maximal activity (AC50) in experiment [4] was 10 µM (active); in experiment [8], 1.79 µM (active); in [9], 19.1 µM (active); in experiment [10], 0.933 µM (active); in experiment [11] it was 0.295 µM (active); in experiment [12], 12.9 µM (active). Also, in experiment [15], the AC50 was 12.5 µM (active). Also, the compound was classed as inactive (in experiment [5]; in experiment [6]; with Caspase-1 (Homo sapiens); in experiment [7]; in [13]; in experiment [14]). For the same compound, in experiment [16], the outcome was inactive.
Turning to `CNNCc1ccc(C(=O)NC(C)C)cc1`, the outcome in [17] was inactive.
Turning to `Cc1occc1C(=O)Nc1ccc(C(=O)N2CCC(F)(F)/C(=C\C(=O)N3CCC(N4CCCCC4)CC3)c3ccccc32)cc1`, the values for the AC50 in [1], in [18] and in experiment [19] were 1.24 µM (active), 0.119 µM (active) and 5.73 µM (active), respectively.
For the compound `Cc1ccccc1Cl`, the AC50 in experiment [1] is 7.95 µM (active). Besides, the compound was called inactive in experiment [19].
Take `CCCCCCC(C)OC(=O)COc1nc(F)c(Cl)c(N)c1Cl` (stereo not drawn): the AC50 with rat CYP2B1, gene 24300 was 6.09 µM (active). Besides, the call (with Caspase-1 (Homo sapiens); in experiment [20]) was inactive.
